# The list is not random: actives were taken first. Their share in the collection is about 0.92%.
# UGM FP inh = inhibitors of M. tuberculosis UDP-galactopyranose mutase; P9WIQ1; purified UGM, fluorescence polarization probe displacement; inhibition, % at 10 µM; 320,000 tested, 0.06% active; in the data active = inhibition above about 10%, passing the limit was not always enough
# FadD28 binding = M. tuberculosis FadD28 bisubstrate binding inhibition | FadD28 bisubstrate probe binding, fluorescence polarization | inhibition, % at 12.5 µM | 360,000 tested, 0.22% active | AID 588549; in the data active = inhibition above about 8.5%, passing the limit was not always enough
# Mtb hypoxia inh = Mtb hypoxia fluorescent reporter inhibition | fluorescence inhibition, % (no concentration beside the values) | AID 1159583 | M. tuberculosis hypoxia-regulated fluorescent reporter, fluorescence | 300,000 tested, 0.1% active; in the data active = fluorescence inhibition mostly above about 23%, no sharp cut-off; inactive = mostly below about 17%
# RecA splice inh = blocks M. tuberculosis RecA intein splicing; P9WHJ3; cell-free RecA intein splicing, fluorescence; inhibition, % (no concentration beside the values); 290,000 tested, 0.75% active; in the data active = inhibition above about 30%;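 note: 0% = vehicle wells and 100% = reference inhibitor control wells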
# Rv3671c inh = inhibitors of M. tuberculosis serine protease Rv3671c; P9WHR9; inhibition, % at 5.96 µM; 320,000 tested, 0.048% active; in the data active = inhibition above about 38%;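 note: extracellular domain of Rv3671c used as enzyme; 0% = enzyme with DMSO and 100% = no enzyme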
# Target sequence (P9WHR9 whole entry, looked up, the tested form may be a part): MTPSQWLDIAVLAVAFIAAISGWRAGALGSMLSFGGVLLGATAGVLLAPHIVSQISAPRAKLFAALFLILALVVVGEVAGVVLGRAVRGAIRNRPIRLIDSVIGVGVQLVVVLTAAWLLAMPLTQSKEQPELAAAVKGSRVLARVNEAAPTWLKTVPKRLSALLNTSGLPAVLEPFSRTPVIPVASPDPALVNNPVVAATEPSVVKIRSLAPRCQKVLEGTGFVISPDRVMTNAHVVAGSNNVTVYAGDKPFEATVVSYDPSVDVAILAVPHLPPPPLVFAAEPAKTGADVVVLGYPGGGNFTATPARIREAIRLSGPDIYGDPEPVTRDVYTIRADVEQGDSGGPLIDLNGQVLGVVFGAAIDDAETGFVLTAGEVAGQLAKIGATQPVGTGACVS
# Active calls of the source: *; . = no result given.
SMILES,UGM FP inh,FadD28 binding,Mtb hypoxia inh,RecA splice inh,Rv3671c inh
O=C(CN1C(=O)c2ccccc2C1=O)N(CCO)Cc1ccccc1,3,22*,-2,-1,.
CN(C)c1ccc(C(=O)n2nnc3ccccc32)cc1,-1,-1,18,49*,0
OCCNC(=S)Nc1ccc2nsnc2c1,-1,-3,3,46*,-73
O=C(c1ccccn1)N1N=C2C(=Cc3ccc(F)cc3)CCCC2C1c1ccc(F)cc1 (stereo not given),.,.,-2,.,.
CCN(Cc1ccccc1)C(=O)CN1C(=O)c2ccccc2C1=O,0,-1,-9,-1,-6
N#Cc1ccc(C23CC4(C2)C(CN(CC2CCCCC2)C4c2ccccc2)C3c2ccc(Cl)nc2)cc1 (stereo not given),.,.,-11,.,.
O=C(NCCc1ccccc1)c1ccc2c(=O)[nH]c3c(C(=O)NCC4CCCO4)sc(=S)n3c2c1 (stereo not given),-2,61*,.,-111,-24
O=C(NCCO)Nc1ccc2nsnc2c1,1,0,-1,.,4
Cc1cccc(N=C2NC(=O)/C(=C/C=C/c3ccco3)S2)c1C,0,11*,6,20,2
CC(C)CN=c1cc(-c2ccccc2)oc2ccc(Cl)cc12,3,-5,42*,.,-11
Cc1ccc(C(=O)n2nnc3ccccc32)cc1,3,.,.,5,2
CCc1ccc(Nc2cc(=O)n(C3CCCCC3)c(=O)[nH]2)cc1,3,-1,.,0,4
Cc1onc(-c2c(Cl)cccc2Cl)c1C(N)=O,-1,1,2,.,-3
O=c1cc(Nc2ccc3c(c2)OCCO3)[nH]c(=O)n1C1CCCCC1,3,15*,-5,-2,-2
Cc1onc(-c2c(Cl)cccc2Cl)c1C(=O)n1nnc2ccccc21,-1,.,.,37*,6
CCOC(=O)C1C2COc3ccc(OC)cc3C2N2C(=O)CN(Cc3ccc(OC)cc3)C(=O)[C@@]12C (stereo not given in full),.,.,3,.,.
COc1ccc(N2C(=O)CSC23C(=O)N2c4c(cccc43)C(C)=CC2(C)C)cc1 (stereo not given),-1,-4,-1,33*,-9
CC(C)C(CSc1ccccc1)N1CCN(Cc2ccccc2)CCC1=O (stereo not given),.,.,1,.,.
COc1cc(/C=C2\SC(=Nc3ccc(Cl)c(C(=O)O)c3)NC2=O)c(Br)c(Br)c1O,-34,15*,.,-8,.
O=C(O)c1ccc(NN=CC2=Cc3ccccc3OC2)cc1,.,.,8,.,.
Brc1ccc(Cn2c(-c3ccc(Br)o3)nc3ccccc32)o1,.,-12,18,30*,.
CC1CN(C(C)CO)C(=O)c2cccc(N(C)C)c2OC1CN(C)C(=O)NC1CCCCC1 (stereo not given),.,.,6,.,.
CCCCNC(=O)c1sc(=S)n2c1[nH]c(=O)c1ccccc12,2,24*,7,1,-3
N[C@@H]1CCCC[C@H]1N.O=C(O)C(=O)O.[Pt],2,.,.,50*,-1
Cc1ccc(S(=O)(=O)NC(=O)c2ccc(-c3ccc(-c4ccccc4)cc3)o2)c(C)c1,1,.,.,36*,-14
SMILES,UGM FP inh,FadD28 binding,Mtb hypoxia inh,RecA splice inh,Rv3671c inh
C=CCC(CC(=O)NCCO)C(=O)NC(COC(=O)C(CC=C)Cc1ccc(F)cc1)C(C)(C)C (stereo not given),.,.,10,.,.
COC(=O)c1ccc([N+](=O)[O-])c(CS(=O)(=O)c2ccc(Cl)cc2)c1,1,-2,2,-1,-14
O=C(O)CC1CCC1CC(=O)O (stereo not given),.,-1,.,.,.
O=C(NC1CCCCC1)c1sc(=S)n2c1[nH]c(=O)c1ccccc12,5,2,3,-50,7
NCCCCC1CNC(=O)C(=O)N1CC1CCCCC1 (stereo not given),.,.,15,.,.
COc1cc(/C=C2\SC(=Nc3ccccc3)NC2=O)cc(Cl)c1O,-19,6,1,2,-20
O=C(NCC1CCCO1)c1sc(=S)n2c1[nH]c(=O)c1ccc(C(=O)N3CCCCC3)cc12 (stereo not given),-4,10.0*,35*,-75,-2
Cc1ccc(S(=O)(=O)NC(=O)c2ccc(F)cc2)c(C)c1,1,0,10,-1,4
CCCCCCN1C=CC=C/C1=C\C=C(C#N)C#N,16*,0,0,.,2
CCC(C)C(C(=O)N1CCNCC1)n1cc(CCCCN)nn1 (stereo not given),.,.,6,.,.
CCOc1ccc2[nH]c(SCC(=O)OC)c([N+](=O)[O-])c2c1,1,0,22,-85,0
O=C(COc1nsnc1N1CCOCC1)NN=Cc1ccccc1O,.,.,6,.,.
COC(=O)Cc1c(C(=O)OC)nnn1-c1ccc(OC)cc1,-1,-2,14,-2,7
COc1ccc(N2C(=O)CSC23C(=O)N2CCCc4cccc3c42)cc1 (stereo not given),0,2,-9,1,0
CN(C)/C=C/C(=O)c1ccc([N+](=O)[O-])c(CS(=O)(=O)c2ccc(Cl)cc2)c1,2,18*,0,3,-1
C[C@]12CCC(=O)C=C1C(O)CC1C2C(O)C[C@@]2(C)C1CC[C@]2(O)C(=O)CO (stereo not given in full),.,.,0,.,.
O=C1NC(=S)S/C1=C\C=C\c1ccc([N+](=O)[O-])o1,.,14*,.,.,.
CC(NC(=S)Nc1ccc(OC(F)F)c(Cl)c1)C(C)(C)C (stereo not given),-3,-3,28*,3,-14
COC(=O)CSc1[nH]c2ccc(Br)cc2c1[N+](=O)[O-],1,0,37*,-1,-3
Fc1ccc(CSc2nnc(-c3ccccn3)o2)cc1,-1,-6,39*,-1,.
CC1(C)N=C(SCC(=O)Nc2ccccc2)C(c2ccc(Cl)cc2)=N1,1,-20,7,9,4
CC1=C/C(=C\C=C(C#N)C#N)N(C)c2ccccc21,1,3,.,.,-223
CC1(C)N=C(SCC(=O)Nc2ccc(Cl)cc2Cl)C(c2ccccc2)=N1,3,-1,1,32*,-4
Cc1cc(N)n(-c2ccc(Oc3ccccc3)c(S(=O)(=O)O)c2)n1,.,14*,1,5,.
CC(C)(C)c1ccc(C(=O)Nc2sc3c(c2C(=O)O)CCC3)cc1,-3,14*,-1,6,1
SMILES,UGM FP inh,FadD28 binding,Mtb hypoxia inh,RecA splice inh,Rv3671c inh
CCOc1ccc(CCNC(=O)c2ccc3c(=O)[nH]c4c(C(=O)NC(C)C)sc(=S)n4c3c2)cc1,-1,21*,.,-2,-10
c1ccc(-c2nc(Sc3ncnc4c3cnn4-c3ccccc3)n[nH]2)cc1,4,.,-89,32*,4
O=C1C=C(c2ccc3c(c2)oc2ccccc23)CC(c2ccc3c(c2)OCO3)C1 (stereo not given),.,.,3,.,.
COC(=O)CC1=NN(c2ccc(OC)cc2)C(=O)C1,3,-2,-6,72*,-56
CC(C)OC(=O)CC(=O)c1sc2nc3c(cc2c1N)CN(C)CC3,16*,.,13,-24,-2
Cc1cc(N)n(-c2ccc(C)c(C)c2)n1,0,0,-7,2,1
Cc1cccc(Cn2ncc(Cl)c(Cl)c2=O)c1,-1,0,.,55*,-4
O=C1NC(=O)N(Cc2ccc(F)cc2)C(=O)/C1=C\c1ccoc1,-1,11*,.,2,-36

# Source: PubChem
